Experimental data: PubChem BioAssay (NCI)
About 83,000 compounds went through this panel and 20% of them were active in at least one assay; those are over-represented in the sample as a whole.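 48-hour exposure, single concentration, 96-well plates; percent growth endpoint where 0 means no net growth. Active: below 10.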 The source made the active and inactive calls.

Tested on: NCI/ADR-RES ovarian
Assay: NCI-60 one-dose screen, 48 h (100 = growth as untreated, 0 = no growth, -100 = all killed)
Conditions: 10 µM unless noted

Row | SMILES | growth
1 | N/N=C(\C(=N\N)c1ccccc1)c1ccccc1 | 102% (inactive)
2 | C=C(C)[C@@H]1CC[C@]2(C(=O)NS(=O)(=O)c3ccccc3)CC[C@]3(C)[C@H](CC[C@@H]4[C@@]5(C)CC[C@H](OC(=O)NS(=O)(=O)c6ccccc6)C(C)(C)[C@@H]5CC[C@]43C)[C@@H]12 | 17.1% (inactive)
3 | O=[N+]([O-])c1ccc(N/N=C/c2ccccc2O)nc1 | 21.3% (inactive)
4 | CN1C(=O)N(C)C2C1NN=c1s/c(=C\c3ccc(C(F)(F)F)cc3)c(=O)n12 (stereo not drawn) | 15.4% (inactive)
5 | CC(C)c1ccc(-c2cnc3nonc3n2)cc1 | 19.9% (inactive)
6 | COc1ccc(N=C2CSc3nnc(-c4cc(F)c(Cl)cc4Cl)n3N2)cc1 | 9.18% (active)
7 | O=C1C=CN2C(=O)CC=CC2[C@@H]1O (stereo partly drawn) | 106% (inactive)
8 | CCCNCCC(C)=O | 100% (inactive)
9 | O=C(Cc1ccc([N+](=O)[O-])cc1)Oc1ccccc1 | 113% (inactive)
10 | CN(C)c1ccc(/C=C\c2cccc[n+]2C)cc1 | 105% (inactive)
11 | COc1cccc(NC(=O)OC(C)C)c1 | 98.4% (inactive)
12 | COC(=O)c1ccc2c(c1)nc(-c1ccc(Cl)cc1)n2-c1cc(C(C)(C)C)[nH]n1 | 14.2% (inactive)
13 | Cc1ccc(Nc2cc(Cl)c([N+](=O)[O-])cc2[N+](=O)[O-])cc1 | 26.5% (inactive)
14 | CCOC(=O)c1cc(C(=O)OCC)c(C)nc1C | 110% (inactive)
15 | O=C(Nc1cccc(C2=NCCN2)c1)c1ccc(N=Nc2ccc(C(=O)Nc3cccc(C4=NCCN4)c3)cc2)cc1 | 100% (inactive)
16 | Cc1c(C(=O)CCl)c(=O)n(-c2ccccc2)n1C | 83.3% (inactive)
17 | O=C1/C=C/[C@@H](O)[C@@H]2C[C@@H](O)C[C@H]2/C=C/CCC[C@H]([C@@H](O)CO)O1 | 90.1% (inactive)
18 | CC(=O)N1N=C(C2C(=O)N(C)C(=O)N(C)C2=O)CC1c1ccccc1C(=O)O (stereo not drawn) | 105% (inactive)
19 | Cn1c(=O)c2c(nc(N/N=C/c3ccccc3Cl)n2C)n(C)c1=O | 97.3% (inactive)

Row | SMILES | growth
20 | O=C1Nc2ccc(Cl)cc2/C1=C\c1c(-c2ccc(F)cc2)nc2ccccn12 | -37% (active)
21 | O=C(O/C(=C/c1ccccc1)C(F)(F)F)c1ccccc1 | 103% (inactive)
22 | COC(=O)c1ccc2c(c1)nc(-c1cc3ccccc3[nH]c1=O)n2-c1cc(C(C)(C)C)[nH]n1 | 2.6% (active)
23 | O=c1c2cc(Br)cc(Br)c2nc(-c2ccc(Cl)cc2)n1/N=C/c1cccc(F)c1 | 40.3% (inactive)
24 | CCOC(=O)Nc1ccc2nc(N3CCCCCC3)sc2c1 | 0.974% (active)
25 | COC(=O)CSc1ccc(Cl)cc1 | 115% (inactive)
26 | COc1ccc(C(=O)N2N=C(c3ccc(F)cc3)CC2c2cn(-c3ccccc3)nc2-c2ccccc2)cc1 (stereo not drawn) | 34.9% (inactive)
27 | N=c1nc(N2CCCCC2)cc(N)n1O | 122% (inactive)
28 | COc1ccc(C2NC(=O)c3cc4c(cc3N2)OCO4)cc1 (stereo not drawn) | 3.94% (active)
29 | O=C1OCC2=C1C(c1ccccc1)c1cc3c(cc1N2CCO)OCO3 (stereo not drawn) | -20.4% (active)
30 | COc1ccc(/C=C/c2nc(NCCCN(C)C)c3ccccc3n2)cc1 | 87.9% (inactive)
31 | c1ccc(CCn2cccc2)nc1 | 105% (inactive)
32 | Nc1cc(C(=O)O)cc(C(=O)O)c1 | 112% (inactive)
33 | Fc1ccc(-c2nc(-c3ccc(-c4nc5ccc(F)cc5[nH]4)cc3)no2)cc1 | 73.9% (inactive)
34 | N=C(N)c1ccc(NCCNc2ccc(C(=N)N)cc2)cc1 | 99% (inactive)
35 | COc1ccc(CC2c3cc(OC)c(OC)cc3CC[N+]2(C)CCC(=O)OCCCCCOC(=O)CC[N+]2(C)CCc3cc(OC)c(OC)cc3C2Cc2ccc(OC)c(OC)c2)cc1OC (stereo not drawn) | 78.1% (inactive)
36 | C=CCN(CC#N)CC=C | 115% (inactive)
37 | O=C1Nc2ccccc2/C1=C\c1nc(C2CCN(S(=O)(=O)c3ccc(F)cc3)CC2)n2ccccc12 | 17% (inactive)
38 | COc1ccc(Nc2nc(N)nc3c(=O)[nH]ccc23)cc1 | 100% (inactive)

Tested on: T-47D breast
Assay: as above
Conditions: 10 µM unless noted

Row | SMILES | growth
39 | C=C(C)[C@@H]1CC[C@]2(C(=O)NS(=O)(=O)c3ccccc3)CC[C@]3(C)[C@H](CC[C@@H]4[C@@]5(C)CC[C@H](OC(=O)NS(=O)(=O)c6ccccc6)C(C)(C)[C@@H]5CC[C@]43C)[C@@H]12 | 1.6% (active)
40 | O=[N+]([O-])c1ccc(N/N=C/c2ccccc2O)nc1 | 24% (inactive)
41 | CC(C)c1ccc(-c2cnc3nonc3n2)cc1 | 42.5% (inactive)
42 | COc1ccc(N=C2CSc3nnc(-c4cc(F)c(Cl)cc4Cl)n3N2)cc1 | -20.1% (active)
43 | O=C1C=CN2C(=O)CC=CC2[C@@H]1O (stereo partly drawn) | 90.4% (inactive)
44 | CCCNCCC(C)=O | 98.7% (inactive)
45 | CN(C)c1ccc(/C=C\c2cccc[n+]2C)cc1 | 14.6% (inactive)
46 | COc1cccc(NC(=O)OC(C)C)c1 | 93.8% (inactive)
47 | COC(=O)c1ccc2c(c1)nc(-c1ccc(Cl)cc1)n2-c1cc(C(C)(C)C)[nH]n1 | 76.9% (inactive)
48 | Cc1ccc(Nc2cc(Cl)c([N+](=O)[O-])cc2[N+](=O)[O-])cc1 | 1.27% (active)
49 | CCOC(=O)c1cc(C(=O)OCC)c(C)nc1C | 102% (inactive)
50 | O=C(Nc1cccc(C2=NCCN2)c1)c1ccc(N=Nc2ccc(C(=O)Nc3cccc(C4=NCCN4)c3)cc2)cc1 | 46.5% (inactive)
51 | Cc1c(C(=O)CCl)c(=O)n(-c2ccccc2)n1C | 34.3% (inactive)
52 | O=C1/C=C/[C@@H](O)[C@@H]2C[C@@H](O)C[C@H]2/C=C/CCC[C@H]([C@@H](O)CO)O1 | 81.8% (inactive)
53 | CC(=O)N1N=C(C2C(=O)N(C)C(=O)N(C)C2=O)CC1c1ccccc1C(=O)O (stereo not drawn) | 95.4% (inactive)
54 | Cn1c(=O)c2c(nc(N/N=C/c3ccccc3Cl)n2C)n(C)c1=O | 105% (inactive)
55 | O=C1Nc2ccc(Cl)cc2/C1=C\c1c(-c2ccc(F)cc2)nc2ccccn12 | 9.64% (active)
56 | O=C(O/C(=C/c1ccccc1)C(F)(F)F)c1ccccc1 | 101% (inactive)

Row | SMILES | growth
57 | COC(=O)c1ccc2c(c1)nc(-c1cc3ccccc3[nH]c1=O)n2-c1cc(C(C)(C)C)[nH]n1 | 59.3% (inactive)
58 | O=c1c2cc(Br)cc(Br)c2nc(-c2ccc(Cl)cc2)n1/N=C/c1cccc(F)c1 | 48.8% (inactive)
59 | CCOC(=O)Nc1ccc2nc(N3CCCCCC3)sc2c1 | 41.6% (inactive)
60 | COC(=O)CSc1ccc(Cl)cc1 | 98.7% (inactive)
61 | COc1ccc(C(=O)N2N=C(c3ccc(F)cc3)CC2c2cn(-c3ccccc3)nc2-c2ccccc2)cc1 (stereo not drawn) | 50.6% (inactive)
62 | N=c1nc(N2CCCCC2)cc(N)n1O | 100% (inactive)
63 | COc1ccc(C2NC(=O)c3cc4c(cc3N2)OCO4)cc1 (stereo not drawn) | 65.5% (inactive)
64 | O=C1OCC2=C1C(c1ccccc1)c1cc3c(cc1N2CCO)OCO3 (stereo not drawn) | 1.16% (active)
65 | COc1ccc(/C=C/c2nc(NCCCN(C)C)c3ccccc3n2)cc1 | 81.1% (inactive)
66 | c1ccc(CCn2cccc2)nc1 | 94.7% (inactive)
67 | Nc1cc(C(=O)O)cc(C(=O)O)c1 | 97.1% (inactive)
68 | Fc1ccc(-c2nc(-c3ccc(-c4nc5ccc(F)cc5[nH]4)cc3)no2)cc1 | 62.8% (inactive)
69 | N=C(N)c1ccc(NCCNc2ccc(C(=N)N)cc2)cc1 | 137% (inactive)
70 | COc1ccc(CC2c3cc(OC)c(OC)cc3CC[N+]2(C)CCC(=O)OCCCCCOC(=O)CC[N+]2(C)CCc3cc(OC)c(OC)cc3C2Cc2ccc(OC)c(OC)c2)cc1OC (stereo not drawn) | 94.5% (inactive)
71 | C=CCN(CC#N)CC=C | 101% (inactive)
72 | O=C1Nc2ccccc2/C1=C\c1nc(C2CCN(S(=O)(=O)c3ccc(F)cc3)CC2)n2ccccc12 | 48.1% (inactive)
73 | COc1ccc(Nc2nc(N)nc3c(=O)[nH]ccc23)cc1 | 96.6% (inactive)
